# Screening results as filed in PubChem BioAssay.
# Pol beta inh = qHTS Assay for Inhibitors of DNA Polymerase Beta | Pol beta primer extension/strand displacement, fluorescence kinetic | Potency, µM (titrated, usually from 114 µM), inactives show top-dose activity change, negative = inhibition, actives largely listed as inhibitors | 1.3% of 340,000 active | AID 485314, 2010; note: % is set by controls: 0 for no effect and ±100 for the full control effect
#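 Values derive from four-parameter Hill fits of normalized kinetic data: reads at 0 and 10 min following addition of 50 nM substrate to 10 nM Pol beta preincubated 15 min with compound.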
# Pol iota inh = qHTS for Inhibitors of Polymerase Iota; Potency, µM (highest dose often 115 µM), inactives show at the highest dose activity, negative = inhibition, most hits filed as inhibitors; Pol iota fluorescent replication assay, 10 min; 1% of 390,000 active; DNA polymerase iota (Homo sapiens), Q9UNA4
# Target sequence (Q9UNA4 whole entry, looked up): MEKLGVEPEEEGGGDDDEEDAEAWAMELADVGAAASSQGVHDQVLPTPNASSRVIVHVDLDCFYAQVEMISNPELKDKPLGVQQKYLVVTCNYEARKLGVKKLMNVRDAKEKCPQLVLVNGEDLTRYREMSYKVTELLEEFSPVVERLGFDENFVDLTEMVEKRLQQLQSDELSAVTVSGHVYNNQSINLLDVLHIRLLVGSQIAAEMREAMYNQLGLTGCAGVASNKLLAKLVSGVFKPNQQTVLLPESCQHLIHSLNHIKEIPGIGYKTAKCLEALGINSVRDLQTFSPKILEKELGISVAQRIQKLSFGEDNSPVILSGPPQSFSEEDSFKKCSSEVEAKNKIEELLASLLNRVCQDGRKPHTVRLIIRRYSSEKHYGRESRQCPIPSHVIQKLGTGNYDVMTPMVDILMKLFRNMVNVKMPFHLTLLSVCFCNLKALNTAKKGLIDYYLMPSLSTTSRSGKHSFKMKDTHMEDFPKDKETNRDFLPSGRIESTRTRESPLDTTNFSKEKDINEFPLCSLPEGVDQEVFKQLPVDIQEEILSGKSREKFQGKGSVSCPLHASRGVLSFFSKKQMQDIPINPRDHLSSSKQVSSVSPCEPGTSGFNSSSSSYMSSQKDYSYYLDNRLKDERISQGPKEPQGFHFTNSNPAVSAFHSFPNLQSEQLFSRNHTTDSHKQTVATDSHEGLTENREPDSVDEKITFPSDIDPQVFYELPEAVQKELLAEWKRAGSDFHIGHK
#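 Pol iota at 10 nM preincubated 15 min with compounds at room temperature; reaction started with fluorescent substrate, 50 nM final. Fluorescence read kinetically at 0 and 10 min; buffer-only wells as negative control.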
# Pol kappa inh = qHTS for Inhibitors of Polymerase Kappa | Potency, µM (doses to about 107 µM), for the others: top-dose activity, negative = inhibition, most hits filed as inhibitors | purified Pol kappa, fluorescent DNA synthesis assay, 10 min | DNA polymerase kappa (Homo sapiens), Q9UBT6 | 0.53% of 400,000 active; note: % is set by controls: 0 for no effect and ±100 for the full control effect
#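 Here, compound and 10 nM enzyme are combined for 15 min at room temperature; adding 50 nM substrate (final) starts DNA synthesis, tracked by fluorescence at 0 and 10 min against buffer-only wells.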
# APEX1 inh = qHTS Assay for Inhibitors of the Human Apurinic/apyrimidinic Endonuclease 1 (APE1). DNA repair nuclease/redox regulator APEX1 (Homo sapiens), P27695. recombinant APE1, TAMRA/BHQ-2 abasic DNA cleavage fluorescence. Potency, µM (top dose mostly 65.8 µM), inactives show at the top dose activity change, negative = inhibition, hits mostly inhibitors. 0.35% of 350,000 active. AID 2517, 2012;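 note: plate controls were vehicle for no effect and reference inhibitor for full effect; nearly all actives have a fitted effect of over 55% in size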
#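 Measures dequenching upon AP-site incision of a 5'-TAMRA/3'-BHQ-2 THF-containing duplex, 50 nM; human APE1 0.75 nM after 15 min room-temperature exposure to compound; kinetic three-point read at one-minute spacing.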
# Pol eta inh = qHTS for Inhibitors of Polymerase Eta; recombinant Pol eta, fluorescent DNA replication assay; Potency, µM (highest dose often 114 µM), inactives show at the highest dose activity change, negative = inhibition, most hits filed as inhibitors; 1.2% of 390,000 active; note: % is set by controls: 0 for no effect and ±100 for the full control effect
#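 Pol eta (10 nM) was preincubated with compounds for 15 min at room temperature, after which fluorescent replication substrate (50 nM final) was added to start the reaction. Fluorescence was read kinetically at 0 and 10 min.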
# L3MBTL1 block = qHTS Assay for the Inhibitors of L3MBTL1 | 0.66% of 230,000 active | AlphaScreen L3MBTL1–H3K9me1 peptide binding | Lethal(3)malignant brain tumor-like protein 1 (Homo sapiens), Q9Y468 | Potency, µM (titrated, usually from 57.1 µM), for inactives: at the top dose activity, negative = inhibition, hits mostly inhibitors; note: % is set by controls: 0 for no effect and ±100 for the full control effect; nearly all actives have a fitted effect of over 60% in size
#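 Displacement of a biotinylated histone H3(1-15) peptide monomethylated at Lys9 (75 nM) from L3MBTL1 (50 nM) was measured by AlphaScreen after a 30 min room-temperature compound incubation; cefsulodin titration served as intraplate control.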
# * marks the source's active call; other numbers are inactive results; ? = inconclusive; . = no result given; [ ] = remark or other dose. Rows were chosen to be rich in hits. Some 2.5% of all compounds tested hit in one or more screens of this group. Calls come from the whole dose curve; as a rule, active = well fitted curve in the direction sought with a large enough effect; inconclusive = small, poorly fitted or top-dose-only effect, or another doubt; inactive = no such curve, though single readings can be large; an effect the other way counts as inactive or inconclusive. Potency is the fitted concentration of half-maximal effect.
SMILES,Pol beta inh,Pol iota inh,Pol kappa inh,APEX1 inh,Pol eta inh,L3MBTL1 block
Cn1c(Br)nc2c1c(=O)n(Cc1ccccc1)c(=O)n2C,1%,116%,-1%,1%,-16%,.
COc1ccccc1NCC(=O)c1ccc(Cl)cc1,89µM*,37%,-3%,12%,?,.
COc1ccc(CCN2C(=O)CSC2c2ccc(F)cc2)cc1 (configuration not stated),38%,1%,-12%[60.1 µM],-12%,-1%,.
CCc1ccccc1NC(=O)Cn1nc(N2CCN(c3ccccc3OC)CC2)ccc1=O,0%,-28%,-16%,.,-8%,.
CN(C)CCN(C)C1CN(Cc2ccc([N+](=O)[O-])cc2)S(=O)(=O)C1 (configuration not stated),.,.,.,.,-8%,.
COc1ccc(C(=O)Oc2ccc3c(-c4ccc(OC)cc4)cc(=O)oc3c2)cc1,.,.,.,4%,.,.
CCCOc1ccc(/C=c2\sc3nc(-c4ccco4)nn3c2=O)cc1OCC,?,22µM*,?,?,?,-23%
COc1ccc(/C=C/C(=O)NCCSCc2ccco2)cc1OC,-14%,71µM*,-40%,?,-29%,-14%
C=C(CCC(=O)c1ccccc1)C(=O)c1ccccc1,?,?,4%,0%,16µM*,15%
O=C(NC(=S)Nc1ccc(Cl)c(C(=O)O)c1)c1cccc(COc2ccccc2)c1,40µM*,-11%,-22%,13%,79µM*,.
COc1ccc(C(=O)NCCn2cc(SCc3cc(C)ccc3C)c3ccccc32)cc1,3%,89µM*,-9%,.,-5%,.
O=C1C(F)=CC(COC(c2ccccc2)(c2ccccc2)c2ccccc2)OC1n1cc(F)c(=O)[nH]c1=O (configuration not stated),.,?,-14%,.,50µM*,.
O=C(O)c1ccc2c(c1)C(=O)N(Cc1ccco1)C2=O,1%,?,-10%,33%,?,-24%
COc1cc2c3cc1OCc1c(O)c(OC)cc4c1C(Cc1ccc(cc1)Oc1cc(ccc1O)CC3N(C)CC2)N(C)CC4 (configuration not stated),.,-6%,-11%,-1%,.,.
Cc1c2oc3c(C)ccc(C(=O)NC4C(=O)NC(C(C)C)C(=O)N5CCCC5C(=O)N(C)CC(=O)N(C)C(C(C)C)C(=O)OC4C)c3nc-2c(C(=O)NC2C(=O)NC(C(C)C)C(=O)N3CCCC3C(=O)N(C)CC(=O)N(C)C(C(C)C)C(=O)OC2C)c(N)c1=O (configuration not stated),.,.,5%[19.4 µM],13µM*,.,.
COc1ccccc1N1CCN(C(=O)c2nn(-c3ccc(C)cc3)c(=O)n(C)c2=O)CC1,14%,7%,-11%[60.1 µM],.,-14%,.
COc1ccc2nc3cccc(OC)c3nc2c1,40µM*,49%,-14%,?,?,.
CC(C(=O)N1CCN=C1c1ccccc1)N1C(=O)c2ccccc2C1=O (configuration not stated),?,10%,-6%,-1%,-3%,8%
COc1ccc(OC)c(CNC(=O)c2cnc3c(C)cccn3c2=O)c1,21%,42%,1%[60.1 µM],.,3%,.
COc1cc(/C=N/Nc2nc3ccccc3s2)cc([N+](=O)[O-])c1O,22µM*,-8%,-6%,7%,56µM*,-11%
Nc1cccc2c(=O)c3ccccc3[nH]c12,45µM*,17%,-4%,-11%[12.4 µM],-7%,.
CCOC(=O)CSc1nc2c(sc(=S)n2-c2ccccc2OC)c(=O)n1-c1ccccc1OC,19%,133%,-8%,-9%,-25%,.
CC(=O)C1=C(c2ccc(Br)cc2)C(=O)c2ccccc2C1=O,19%,3.5µM*,?,-5%,-5%,-11%
O=C(CN1C(=O)N/C(=C\c2ccccc2OCc2ccc(C(=O)O)cc2)C1=O)Nc1ccc(F)cc1,79µM*,?,?,-36%,-13%,.
CCCn1c(CCC(=O)Nc2cccc(C)c2C)nc2cccnc21,1%,-9%,-7%,.,-5%,.
SMILES,Pol beta inh,Pol iota inh,Pol kappa inh,APEX1 inh,Pol eta inh,L3MBTL1 block
NS(=O)(=O)c1ccc(CCNC(=O)CN2CCN(Cc3cccc(C(F)(F)F)c3)CC2)cc1,-2%,66%,-1%,28%,-17%,.
O=C(O)CCCCCNC(=O)c1ccccc1Br,38%,-16%,3%,1%,-12%,-1%
Oc1c(Br)cc(Br)cc1/C=N/Nc1ccc(Cl)nn1,-1%,-19%,-8%,38%,-14%,.
O=[N+]([O-])c1ccc(N=Nc2ccc(O)cc2O)cc1,?,-1%,-5%,1%,-11%,.
Oc1cccc(/C=N/N=C/c2cccc(O)c2O)c1O,0.32µM*,?,11µM*,-32%,2.8µM*,-2%
CCCCNC(=O)N1CCCN(c2ccc(C#N)cn2)CC1,1%,0%,4%,14%,0%,.
CCN(CC)S(=O)(=O)c1cccc(C(=O)N/N=C/c2cccc(O)c2O)c1,8%,20µM*,-42%,5%,-5%,-1%
CCOC(=O)C(CN1CCCC1)c1ccccc1 (configuration not stated),.,-5%,-3%,4%,4%,0%
Cc1ccc(C2(C)NC(=O)N(CC(=O)c3ccc(Cl)s3)C2=O)cc1 (configuration not stated),20µM*,?,-15%,-2%,?,-1%
CN(C)c1ccc(NC(=O)Cn2c(SCc3ccc(F)cc3)nc3cccnc32)cc1,18µM*,-5%,-7%[60.1 µM],.,-14%,.
COc1cccc(-c2cn(C[C@H]3CC[C@@H]([C@@H]4CC[C@H](Cn5cc(-c6cccc(OC)c6)nn5)O4)O3)nn2)c1,16%,27%,7%,6%,-3%,-4%
NS(=O)(=O)Nc1c(Br)cc(Br)c2cccnc12,.,25µM*,-4%,.,.,.
O=C(C[n+]1cccc(Br)c1)c1ccc(O)c(O)c1,.,?,-32%,.,.,.
CN(C)c1ccc(C(=C2C=CC(=[N+](C)C)C=C2)c2c(O)c(S(=O)(=O)[O-])cc3cc(S(=O)(=O)O)ccc23)cc1,.,?,8.9µM*,.,.,.
COc1ccc(-n2c(=O)c3c4c(sc3n(Cc3ccc(C)cc3C)c2=O)CCC4)c(OC)c1,3%,-9%,-14%,.,-5%,.
O=C(O)c1ccc2c(ccc3nn(-c4ccc(/C=C/c5ccc(-n6nc7ccc8cc(C(=O)O)ccc8c7n6)cc5[S+](=O)([O-])[O-])c([S+](=O)([O-])[O-])c4)nc32)c1,.,?,1.8µM*,.,.,.
COc1ccc(NC(=O)CCc2c(C)nc3c(-c4ccccc4)c(C)nn3c2C)cc1Cl,3%,-59%,-30%,.,-14%,.
COC(=O)[C@]1(Cc2ccccc2)N[C@H](CN(C)C(=O)Nc2ccc(F)cc2)[C@@H]2C(=O)N(Cc3ccccc3)C(=O)[C@@H]21,.,-3%,-14%,-6%,-12%,-1%
CCOC(=O)Cn1c(=O)n(CC2CCCO2)c2nc(-c3ccccc3F)nc(C(N)=O)c21 (configuration not stated),8%,37%,-11%[60.1 µM],.,-13%,.
Cc1nn(C(C)C(=O)NCc2ccccc2F)c(=O)c2nn(-c3ccccc3)c(C)c12 (configuration not stated),-24%,42%,-11%,34%,-19%,.
